# According to the supplement of paper PMC7724964:
# T1: GGA1 1-157 VHS (domain begin residue: 1, domain end residue: 157), Q9UJY5
# T1 chain: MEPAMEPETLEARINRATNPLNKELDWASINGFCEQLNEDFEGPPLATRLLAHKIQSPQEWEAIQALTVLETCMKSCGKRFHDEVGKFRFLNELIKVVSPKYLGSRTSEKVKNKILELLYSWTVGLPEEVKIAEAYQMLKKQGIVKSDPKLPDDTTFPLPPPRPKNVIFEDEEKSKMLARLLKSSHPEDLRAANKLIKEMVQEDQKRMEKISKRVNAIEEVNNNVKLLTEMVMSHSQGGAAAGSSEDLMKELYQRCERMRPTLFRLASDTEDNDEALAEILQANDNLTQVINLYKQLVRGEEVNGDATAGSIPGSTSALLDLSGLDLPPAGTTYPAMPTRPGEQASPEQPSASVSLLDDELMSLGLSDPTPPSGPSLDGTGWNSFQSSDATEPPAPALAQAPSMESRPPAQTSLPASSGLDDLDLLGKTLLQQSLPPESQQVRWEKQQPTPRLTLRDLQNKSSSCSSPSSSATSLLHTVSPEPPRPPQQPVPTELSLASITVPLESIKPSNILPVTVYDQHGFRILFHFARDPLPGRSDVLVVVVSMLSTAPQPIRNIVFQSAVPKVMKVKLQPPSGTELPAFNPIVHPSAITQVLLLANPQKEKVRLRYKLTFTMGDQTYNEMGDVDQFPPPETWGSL
# T2: GIGYF1 448-540 GYF (domain begin residue: 448, domain end residue: 540), O75420
# T2 chain: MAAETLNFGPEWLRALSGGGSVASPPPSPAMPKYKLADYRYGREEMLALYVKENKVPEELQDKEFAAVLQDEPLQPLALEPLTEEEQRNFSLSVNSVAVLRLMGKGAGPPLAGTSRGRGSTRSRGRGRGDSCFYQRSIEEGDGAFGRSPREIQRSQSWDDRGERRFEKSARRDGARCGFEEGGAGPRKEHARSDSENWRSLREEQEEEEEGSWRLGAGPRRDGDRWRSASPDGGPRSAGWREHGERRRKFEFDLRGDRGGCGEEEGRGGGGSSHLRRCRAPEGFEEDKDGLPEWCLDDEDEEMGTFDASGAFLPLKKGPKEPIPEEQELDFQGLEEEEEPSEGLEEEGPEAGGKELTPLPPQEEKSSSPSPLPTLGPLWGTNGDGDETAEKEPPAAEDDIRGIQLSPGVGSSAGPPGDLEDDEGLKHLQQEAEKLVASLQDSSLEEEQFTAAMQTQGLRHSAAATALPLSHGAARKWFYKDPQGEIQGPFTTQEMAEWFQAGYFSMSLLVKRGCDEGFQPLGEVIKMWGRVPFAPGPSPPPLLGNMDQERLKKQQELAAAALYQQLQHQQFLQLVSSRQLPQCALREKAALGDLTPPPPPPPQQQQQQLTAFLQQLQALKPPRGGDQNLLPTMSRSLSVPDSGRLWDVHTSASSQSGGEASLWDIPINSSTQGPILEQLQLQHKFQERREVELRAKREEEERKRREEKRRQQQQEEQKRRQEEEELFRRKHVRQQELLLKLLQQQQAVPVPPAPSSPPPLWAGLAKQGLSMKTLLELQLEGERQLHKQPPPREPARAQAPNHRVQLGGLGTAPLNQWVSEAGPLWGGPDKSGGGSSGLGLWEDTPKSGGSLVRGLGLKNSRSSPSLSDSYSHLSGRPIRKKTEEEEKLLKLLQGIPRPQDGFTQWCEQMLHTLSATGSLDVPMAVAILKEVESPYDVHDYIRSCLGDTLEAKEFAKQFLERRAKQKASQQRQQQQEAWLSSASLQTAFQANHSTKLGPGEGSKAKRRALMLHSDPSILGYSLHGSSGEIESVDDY
# T3: GIGYF2 507-602 GYF (domain begin residue: 507, domain end residue: 602), Q6Y7W6
# T3 chain: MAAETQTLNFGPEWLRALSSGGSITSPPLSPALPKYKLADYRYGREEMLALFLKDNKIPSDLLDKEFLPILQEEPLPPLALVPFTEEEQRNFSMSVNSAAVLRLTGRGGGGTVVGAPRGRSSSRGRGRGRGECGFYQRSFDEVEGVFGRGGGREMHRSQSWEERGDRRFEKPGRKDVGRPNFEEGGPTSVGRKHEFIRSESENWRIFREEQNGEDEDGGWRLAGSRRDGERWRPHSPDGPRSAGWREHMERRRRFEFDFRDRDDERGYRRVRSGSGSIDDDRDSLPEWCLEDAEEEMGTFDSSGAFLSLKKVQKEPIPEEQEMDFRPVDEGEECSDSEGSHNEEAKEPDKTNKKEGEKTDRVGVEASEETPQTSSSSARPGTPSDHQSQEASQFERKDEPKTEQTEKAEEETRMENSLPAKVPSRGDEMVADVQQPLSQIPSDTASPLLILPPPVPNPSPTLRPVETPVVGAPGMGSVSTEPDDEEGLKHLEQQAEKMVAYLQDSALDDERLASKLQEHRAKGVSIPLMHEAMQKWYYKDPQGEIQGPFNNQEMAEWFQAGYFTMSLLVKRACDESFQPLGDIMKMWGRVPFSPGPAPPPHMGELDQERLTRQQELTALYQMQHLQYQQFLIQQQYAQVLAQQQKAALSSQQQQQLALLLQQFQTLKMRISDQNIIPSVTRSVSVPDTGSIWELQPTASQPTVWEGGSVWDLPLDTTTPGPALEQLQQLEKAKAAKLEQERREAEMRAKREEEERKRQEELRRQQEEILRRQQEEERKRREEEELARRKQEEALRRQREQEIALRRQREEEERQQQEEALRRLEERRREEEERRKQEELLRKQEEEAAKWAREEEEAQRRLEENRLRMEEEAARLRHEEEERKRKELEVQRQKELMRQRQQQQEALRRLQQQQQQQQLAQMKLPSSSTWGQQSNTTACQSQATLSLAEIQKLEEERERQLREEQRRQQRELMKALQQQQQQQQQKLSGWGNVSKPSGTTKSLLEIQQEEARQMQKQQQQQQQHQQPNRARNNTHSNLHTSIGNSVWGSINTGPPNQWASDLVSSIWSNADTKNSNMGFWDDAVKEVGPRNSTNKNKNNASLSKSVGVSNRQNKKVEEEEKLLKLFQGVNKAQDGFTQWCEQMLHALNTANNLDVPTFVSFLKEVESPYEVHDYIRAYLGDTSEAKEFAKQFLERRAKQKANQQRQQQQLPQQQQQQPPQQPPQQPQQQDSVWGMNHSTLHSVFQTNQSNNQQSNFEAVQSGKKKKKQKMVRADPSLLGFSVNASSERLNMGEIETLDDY
# T4: FRS3 12-117 IRS (domain begin residue: 12, domain end residue: 117), O43559
# T4 chain: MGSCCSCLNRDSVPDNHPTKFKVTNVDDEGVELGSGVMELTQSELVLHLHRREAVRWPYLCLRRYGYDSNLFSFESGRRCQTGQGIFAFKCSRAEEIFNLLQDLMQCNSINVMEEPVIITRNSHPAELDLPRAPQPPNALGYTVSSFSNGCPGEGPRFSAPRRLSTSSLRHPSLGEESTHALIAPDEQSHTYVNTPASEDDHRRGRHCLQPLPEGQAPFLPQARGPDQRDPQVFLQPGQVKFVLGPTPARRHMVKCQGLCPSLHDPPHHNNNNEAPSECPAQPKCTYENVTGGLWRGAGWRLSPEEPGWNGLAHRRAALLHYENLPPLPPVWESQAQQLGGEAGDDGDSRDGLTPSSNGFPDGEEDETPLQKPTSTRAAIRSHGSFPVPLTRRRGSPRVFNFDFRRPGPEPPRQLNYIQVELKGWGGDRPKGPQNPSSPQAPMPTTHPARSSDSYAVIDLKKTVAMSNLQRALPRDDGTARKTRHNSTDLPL
# How the values were obtained:
# Experiment in all cases: phage ELISA signal ratio (GST-PRM binding over GST background); higher = stronger binding of peptide-phage to the PRM
# [1] = molecular target: GGA3 579-723 Alpha_adaptinC2 (domain begin residue: 579, domain end residue: 723)
# Procedure, shortened: (§1)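 Human peptide recognition domains were expressed in 96-well plates as fusions to the C-terminus of glutathione S-transferase (GST) and selected against an M13 phage library displaying randomized hexadecapeptides, cysteine-free and glycine-flanked, on the gene-8 major coat protein. Five selection rounds were run, and approximately 48 individual clones from rounds 4 and 5 were tested by phage ELISA. Each value is the ELISA signal on the GST-domain fusion divided by the signal on GST alone. Positive clones were sequenced.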
# [2] = molecular target: GGA3 1-153 VHS (domain begin residue: 1, domain end residue: 153)
# Procedure, shortened: as §1
# [3] = molecular target: T1, GGA1 1-157 VHS (domain begin residue: …
# Procedure, shortened: as §1
# [4] = molecular target: T2, GIGYF1 448-540 GYF (domain begin …
# Procedure, shortened: as §1
# [5] = molecular target: T3, GIGYF2 507-602 GYF (domain begin …
# Procedure, shortened: as §1
# [6] = molecular target: T4, FRS3 12-117 IRS (domain begin residue: …
# Procedure, shortened: as §1
binder,measurement,setting,value
DTWMWGGYVSHTVQPY,phage ELISA signal ratio,[1],23.1
HVEQWWTTESWPNWYT,phage ELISA signal ratio,[2],15.3
GEMDDPMMHFSWVAMW,phage ELISA signal ratio,[3],12.6
MDWTILDFPYQNWPRS,phage ELISA signal ratio,[2],13.9
QTDDPMWIPHQWFQAG,phage ELISA signal ratio,[2],23.1
IENSQPWITEYGAWEV,phage ELISA signal ratio,[1],6.07
WHGQEADDVQMLWHWS,phage ELISA signal ratio,[2],5.39
TIDTPPGFPTSQHEGM,phage ELISA signal ratio,[4],16.8
HLDQPPWWTLQEWASH,phage ELISA signal ratio,[2],12.2
GPPGFHQHADVMRYEM,phage ELISA signal ratio,[4],20.9
MEPFTTWDQLPWWMQE,phage ELISA signal ratio,[2],12.9
DHWGPPGLTWHVMERA,phage ELISA signal ratio,[4],10.1
QTMTWEARDPSKMLEL,phage ELISA signal ratio,[3],12.5
TPPGYTMLMKEHSARH,phage ELISA signal ratio,[5],20.5
QAWDWGIYIDDWAQPL,phage ELISA signal ratio,[2],10.6
SDVPPWWYHEPITGPM,phage ELISA signal ratio,[2],17.8
WDIDMWDLQEWMMIQS,phage ELISA signal ratio,[3],13.9
HSQWWVGPEQPWGQVQ,phage ELISA signal ratio,[2],12.2
QHLWHWEDTDYYEWSE,phage ELISA signal ratio,[2],20.1
GEQMMWVDWGQWHWYE,phage ELISA signal ratio,[1],26
SFTWDSFESYVEPWKY,phage ELISA signal ratio,[1],9.04
QRPPGNWGEVTQVPIL,phage ELISA signal ratio,[5],9.77
EGMGPPGFWVGSDLRG,phage ELISA signal ratio,[5],14.7
RFPPGMMQQLPQYADS,phage ELISA signal ratio,[5],29.9
AMTPPGFPHNTQMIRA,phage ELISA signal ratio,[5],16.9
PQGTWFTIIQEPSQHD,phage ELISA signal ratio,[6],5.78
ASQWEWDDWLYIHSQT,phage ELISA signal ratio,[1],7.22
QPPPGWVPSTELLEFL,phage ELISA signal ratio,[5],23.1
DWSQWQTAAMEEMITW,phage ELISA signal ratio,[1],18.5
NYPNHPPGYEKWFQTM,phage ELISA signal ratio,[5],26.6
